Records with an inconclusive call do not appear. The source made the active and inactive calls. Unless noted, the call rests on the fitted dose curve; in most records, active means well fitted curve in the direction sought with a large enough effect in the repeat runs; inconclusive means weak or mixed curves; inactive means no such curve, though single readings can be large; an effect the other way counts as inactive or inconclusive.
What was measured:
[1] = biological target: Thyrotropin receptor (Homo sapiens) (UniProt P16473); assay: qHTS assay to identify small molecule antagonists of the thyroid stimulating hormone receptor (TSHR) signaling pathway (AID 1259385; calls by dose curve; further: nearly all actives have a fitted effect of over 20% in size)
Summary of the method: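 Antagonist mode: compound-treated TSHR-expressing HEK293 cells were stimulated with 1.5 ng/mL TSH (final) in presence of Ro20-1724 for 30 min at RT. HTRF cAMP detection after 1 h; each compound tested at 15 concentrations, triplicate.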

[2] = qHTS assay to identify small molecule agonists of the estrogen receptor alpha (ER-alpha) signaling pathway in the presence of an antagonist - cell viability counter screen (AID 1259386);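 further: series mostly up to about 92 µM; cells exposed to compounds for 22 h at 37 °C before the viability read; nearly all actives have a fitted effect of over 30% in size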
Summary of the method: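 In this counter screen, compound effects on VM7Luc4E2 viability were tested in the presence of the antagonist ICI-182,780 at 10.0nM final. Compounds were dosed at 15 concentrations, exposure lasted 22hr, and the CellTiter-Fluor signal was read.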

[3] = biological target: Progesterone receptor (Homo sapiens) (UniProt P06401); assay: qHTS assay to identify small molecule agonists of the progesterone receptor (PR) signaling pathway (AID 1346784; calls by dose curve; further: nearly all actives have a fitted effect of over 30% in size)
Summary of the method: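 PR-UAS-bla HEK 293T cells (beta-lactamase reporter under UAS) in 2% charcoal-stripped FBS, dosed with 23 nL compound after 6 hr, incubated 16hr at 37C. LiveBLAzer B/G FRET substrate added, fluorescence read after 2 hours.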

[4] = biological target: Progesterone receptor (Homo sapiens) (UniProt P06401); assay: qHTS assay to identify small molecule antagonists of the progesterone receptor (PR) signaling pathway (AID 1346795; active means well fitted inhibition curve with a large enough effect in the signal ratio in the repeat runs, not every such curve was filed as active; the % refers to the signal ratio; further: potency means the concentration at half of the fitted maximal effect)
Summary of the method: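 PR-UAS-bla HEK293T cells with beta-lactamase reporter under UAS control, in 2% charcoal-stripped FBS, treated with compounds plus 1 nM promegestone (R5020, final) for 16 hr at 37C. Read-out: FRET beta-lactamase substrate fluorescence after 2 hr at room temperature.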

[5] = qHTS assay to identify small molecule antagonists of the TGF-beta/Smad signaling pathway - cell viability counter screen (AID 1346824); further: nearly all actives have a fitted effect of over 50% in size
Summary of the method: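 Cytotoxicity counter-screen run in the same wells as the beta-lactamase Smad reporter read: CellTiter-Glo luminescence after 30 min at room temperature. HEK 293T SBE-bla cells had 5 hr compound exposure at 37 C with TGF-beta1 (0.25 ng/mL stock).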

[6] = qHTS assay to identify small molecule agonists of the TGF-beta/Smad signaling pathway - cell viability counter screen (AID 1346829); further: top concentration of the series differs between compounds; nearly all actives have a fitted effect of over 45% in size
Summary of the method: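 Tox21 qHTS format: SBE-bla HEK 293T cells treated with DMSO-dissolved compounds for 5 hr; CellTiter-Glo luminescence after 30 min at room temperature.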

[7] = qHTS assay to identify small molecule agonists of the TGF-beta/Smad signaling pathway (AID 1346859; active means well fitted activation curve with a large enough effect in the signal ratio in the repeat runs, not every such curve was filed as active; the % refers to the signal ratio; further: series mostly up to about 77 µM)
Summary of the method: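 SBE-bla HEK293T cells plated overnight, then compound exposure for 5 h at 37 C. Beta-lactamase reporter read with LiveBLAzer B/G FRET substrate after 2 h at room temperature, fluorescence at 405 nm excitation, 460/530 nm emission.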

[8] = biological target: Thyrotropin-releasing hormone receptor (Homo sapiens) (UniProt P34981); assay: qHTS assay to identify small molecule antagonists of the thyrotropin-releasing hormone receptor (TRHR) signaling pathway (AID 1346877; active means well fitted inhibition curve with a large enough effect in the repeat runs, not every such curve was filed as active; further: series mostly up to about 51 µM)
Summary of the method: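 Kinetic fluorescence (3 min, 1 s resolution) following stimulation with TRH at 1 nM final; HEK293 cells bearing human TRHR; 5 min compound preincubation at RT; concentration-response over 15 points, triplicates.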

[9] = biological target: Thyrotropin-releasing hormone receptor (Homo sapiens) (UniProt P34981); assay: qHTS assay to identify small molecule agonists of the thyrotropin-releasing hormone receptor (TRHR) signaling pathway (AID 1346891; calls by dose curve; further: series mostly up to about 58 µM)
Summary of the method: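 HEK293 cells expressing TRHR plated 18 h at 37 C/5% CO2, calcium dye-loaded 2 h at 37 C, then compound added (agonist mode); kinetic calcium fluorescence read 3 min at 1 s intervals; 15 concentrations in triplicate.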

[10] = Human pregnane X receptor (PXR) small molecule agonists, qHTS cell viability counter screen (AID 1346977); further: nearly all actives have a fitted effect of over 50% in size
Summary of the method: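 PXR-Luc HepG2 cells (2,000/well, 5% charcoal-stripped FBS) preincubated 5 hr, then exposed to compounds 24 hr at 37 C. Viability read in the same wells by CellTiter-Fluor fluorescence, reagent added at 23 hr, 1 hr incubation.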

[11] = Caspase-3/7 induction in CHO-K1 cells by small molecules, qHTS cell viability counter screen (AID 1346979); further: nearly all actives have a fitted effect of over 35% in size
Summary of the method: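 Wild-type CHO-K1 cells (1,500/well) treated with compound after 5 h plating; after 16 h at 37C, viability read as CellTiter-Fluor fluorescence following 1 h reagent incubation, in the same wells as the caspase read.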

[12] = Caspase-3/7 induction in CHO-K1 cells by small molecules, qHTS assay (AID 1346980); further: nearly all actives have a fitted effect of over 15% in size
Summary of the method: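 Luminescent Caspase-Glo 3/7 read (30min, room temperature) quantified apoptosis induction. Cells were wild-type CHO-K1, treated with compound for 17hr at 37 C and 5% CO2.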

[13] = Caspase-3/7 induction in HepG2 cells by small molecules, qHTS cell viability counter screen (AID 1346981); further: series mostly up to about 92 µM; nearly all actives have a fitted effect of over 30% in size
Summary of the method: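 In this quantitative HTS counter screen, compounds delivered in DMSO were left on unmodified HepG2 cells for 16 hr at 37 C. Viability was then determined fluorometrically with CellTiter-Fluor, in parallel with caspase-3/7 induction in the same wells.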

[14] = biological target: Nuclear receptor subfamily 1 group I member 2 (Homo sapiens) (UniProt O75469); assay: Human pregnane X receptor (PXR) small molecule agonists, qHTS assay (AID 1346982); further: nearly all actives have a fitted effect of over 35% in size; further: potency means the concentration at half of the fitted maximal effect
Summary of the method: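 Reporter HepG2 cells expressing PXR-Luc are cultured in charcoal-stripped FBS (5%), treated with compounds for 24 hr at 37 C, and assayed by ONE-Glo luminescence after 30 min at room temperature.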

[15] = qHTS assay to identify small molecule agonists of the progesterone receptor (PR) signaling pathway - cell viability counter screen (AID 1346799; calls by dose curve; further: nearly all actives have a fitted effect of over 45% in size)
Summary of the method: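 Counter screen in the PR-UAS-bla HEK293T wells (2% charcoal-stripped FBS, 16 h compound exposure at 37 C) after the bla read. CellTiter-Glo added, 30 min at room temperature, luminescence read as cell viability.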

[16] = Caspase-3/7 induction in HepG2 cells by small molecules, qHTS assay (AID 1346978); further: nearly all actives have a fitted effect of over 15% in size
Summary of the method: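 Caspase-3/7 induction was measured by Caspase-Glo 3/7 luminescence (30 min, room temperature) after a 17 hr compound exposure of wild-type HepG2 cells seeded at 2,000 per well and pre-incubated 5 hr.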

[17] = qHTS assay to identify small molecule antagonists of the progesterone receptor (PR) signaling pathway - cell viability counter screen (AID 1346798); further: series mostly up to about 92 µM; nearly all actives have a fitted effect of over 50% in size
Summary of the method: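 PR-UAS-bla HEK293T cells, 3,000/well in 2% charcoal-stripped FBS medium, dosed with compounds plus R5020 agonist and incubated 16 h at 37C. Viability then measured in the same wells by CellTiter-Glo luminescence after 30 min at RT.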

Measured: Potency

Thyrotropin receptor (Homo sapiens), sequence (P16473 whole entry, looked up): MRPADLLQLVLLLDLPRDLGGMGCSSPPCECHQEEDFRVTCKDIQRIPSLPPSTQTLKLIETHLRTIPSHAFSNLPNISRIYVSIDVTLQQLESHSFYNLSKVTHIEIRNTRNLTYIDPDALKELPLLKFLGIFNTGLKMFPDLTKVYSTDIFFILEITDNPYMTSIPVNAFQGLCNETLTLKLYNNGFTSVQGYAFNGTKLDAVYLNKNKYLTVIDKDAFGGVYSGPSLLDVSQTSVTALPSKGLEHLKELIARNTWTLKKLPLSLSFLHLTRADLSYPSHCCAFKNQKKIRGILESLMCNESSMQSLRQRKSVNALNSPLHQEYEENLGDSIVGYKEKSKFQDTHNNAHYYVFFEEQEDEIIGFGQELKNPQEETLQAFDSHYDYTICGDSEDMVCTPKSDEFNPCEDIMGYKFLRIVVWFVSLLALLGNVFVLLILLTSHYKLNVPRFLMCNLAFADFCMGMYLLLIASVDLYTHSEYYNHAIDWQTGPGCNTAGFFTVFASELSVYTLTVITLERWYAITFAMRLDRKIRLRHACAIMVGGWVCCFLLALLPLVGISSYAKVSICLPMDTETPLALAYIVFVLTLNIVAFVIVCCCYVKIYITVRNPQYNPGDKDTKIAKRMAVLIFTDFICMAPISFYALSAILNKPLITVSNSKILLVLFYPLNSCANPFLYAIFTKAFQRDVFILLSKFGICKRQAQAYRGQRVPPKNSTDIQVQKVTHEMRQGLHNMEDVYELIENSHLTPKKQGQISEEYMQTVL
Progesterone receptor (Homo sapiens), sequence (P06401 whole entry, looked up): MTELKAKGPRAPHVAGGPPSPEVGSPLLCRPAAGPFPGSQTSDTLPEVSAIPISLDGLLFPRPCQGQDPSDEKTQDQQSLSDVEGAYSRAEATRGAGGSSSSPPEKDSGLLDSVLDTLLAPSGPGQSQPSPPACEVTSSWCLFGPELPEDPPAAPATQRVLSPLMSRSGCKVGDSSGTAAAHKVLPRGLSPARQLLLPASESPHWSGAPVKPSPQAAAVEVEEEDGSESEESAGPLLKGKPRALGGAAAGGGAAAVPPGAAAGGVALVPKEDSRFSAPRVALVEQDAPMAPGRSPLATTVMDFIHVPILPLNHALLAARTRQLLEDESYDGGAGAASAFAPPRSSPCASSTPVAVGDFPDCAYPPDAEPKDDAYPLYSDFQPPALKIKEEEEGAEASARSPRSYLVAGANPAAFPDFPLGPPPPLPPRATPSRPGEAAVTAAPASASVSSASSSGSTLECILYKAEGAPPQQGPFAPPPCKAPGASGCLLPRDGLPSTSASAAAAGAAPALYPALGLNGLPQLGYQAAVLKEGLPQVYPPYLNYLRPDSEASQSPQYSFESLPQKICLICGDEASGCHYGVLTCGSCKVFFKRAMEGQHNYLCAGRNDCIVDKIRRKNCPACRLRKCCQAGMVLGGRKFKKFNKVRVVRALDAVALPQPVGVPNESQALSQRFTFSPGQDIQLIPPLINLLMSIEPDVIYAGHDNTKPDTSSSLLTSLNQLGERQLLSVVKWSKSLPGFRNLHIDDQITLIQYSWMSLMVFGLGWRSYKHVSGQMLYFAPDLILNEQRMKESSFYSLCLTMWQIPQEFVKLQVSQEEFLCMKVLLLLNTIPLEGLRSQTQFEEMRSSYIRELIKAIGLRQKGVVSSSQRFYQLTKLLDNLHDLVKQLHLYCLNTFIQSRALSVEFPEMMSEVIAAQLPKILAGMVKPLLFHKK
Nuclear receptor subfamily 1 group I member 2 (Homo sapiens), sequence (O75469 whole entry, looked up): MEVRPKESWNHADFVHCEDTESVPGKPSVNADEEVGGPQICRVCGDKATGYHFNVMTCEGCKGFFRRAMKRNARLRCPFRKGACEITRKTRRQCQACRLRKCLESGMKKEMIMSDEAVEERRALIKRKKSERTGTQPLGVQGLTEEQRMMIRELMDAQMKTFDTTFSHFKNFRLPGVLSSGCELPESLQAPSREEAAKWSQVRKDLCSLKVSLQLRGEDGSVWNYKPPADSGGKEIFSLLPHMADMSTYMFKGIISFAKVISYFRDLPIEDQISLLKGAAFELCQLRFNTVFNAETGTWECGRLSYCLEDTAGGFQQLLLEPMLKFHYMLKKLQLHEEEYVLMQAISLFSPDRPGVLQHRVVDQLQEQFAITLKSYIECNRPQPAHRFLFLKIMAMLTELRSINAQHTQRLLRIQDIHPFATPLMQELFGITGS
Thyrotropin-releasing hormone receptor (Homo sapiens), sequence (P34981 whole entry, looked up): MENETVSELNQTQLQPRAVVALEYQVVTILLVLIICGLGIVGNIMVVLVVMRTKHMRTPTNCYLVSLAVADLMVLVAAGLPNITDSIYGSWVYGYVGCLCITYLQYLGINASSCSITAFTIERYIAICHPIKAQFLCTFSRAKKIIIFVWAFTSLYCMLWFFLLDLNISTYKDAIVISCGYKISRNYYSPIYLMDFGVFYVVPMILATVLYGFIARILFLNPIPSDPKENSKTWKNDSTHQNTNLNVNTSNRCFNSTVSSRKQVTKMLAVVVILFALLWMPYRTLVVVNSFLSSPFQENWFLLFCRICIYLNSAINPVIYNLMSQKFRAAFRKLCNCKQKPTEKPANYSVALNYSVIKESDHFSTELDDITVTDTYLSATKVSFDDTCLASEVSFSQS

COc1cc(CNC(=O)CCCC/C=C/C(C)C)ccc1O
active: [4] 53 µM | [14] 33.5 µM
not listed: [15] | [16] | [17]
inactive: all other assays above

N#C[C@@H]1CC(F)(F)CN1C(=O)CNC1CC2CCC(C1)N2c1ncccn1 (stereo partly specified)
not listed: [8] | [9] | [10] | [12] | [17]
inactive: all other assays above

O=C(c1ccc(Cl)cc1)c1ccc(Cl)cc1
not listed: [14] | [16] | [17]
inactive: all other assays above

OCCOc1cccc(OCCO)c1
not listed: [5] | [16] | [17]
inactive: all other assays above

O=Cc1ccc([N+](=O)[O-])cc1
not listed: [8] | [9] | [14] | [15]
inactive: all other assays above

CCC1=C(C)CN(C(=O)NCCc2ccc(S(=O)(=O)NC(=O)NC3CCC(C)CC3)cc2)C1=O (stereo unspecified)
not listed: [5] | [7] | [12]
inactive: all other assays above

CC(Cc1ccccc1)(NC(=O)CN)c1ccccc1 (stereo unspecified)
not listed: [5] | [6] | [8] | [9] | [11] | [14]
inactive: all other assays above

Cc1c(N=C=O)cccc1N=C=O
not listed: [17]
inactive: all other assays above

C=C[Si]1(C)O[Si](C)(C=C)O[Si](C)(C=C)O[Si](C)(C=C)O1 (stereo unspecified)
not listed: [8] | [13] | [14] | [17]
inactive: all other assays above

Clc1ccccc1-c1nc(-c2ccncc2)no1
active: [4] 26.6 µM | [14] 5.31 µM
not listed: [15] | [17]
inactive: all other assays above

— PubChem BioAssay (Tox21)
